# According to the supplement of paper PMC6555819:
# Columns and labels:
# Assay in all cases: PBM binding z-score (relative to random genomic background probes); higher = stronger binding; sequences stand for … in GC…GCGATTGACAGCGTAGAATGAAGG
# [1] = test system: FXR:RXRa (NR concentration 270 nM, RXRa partner concentration 90 nM)
# Method in brief: (§1)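 Random background probes are the reference for binding z-scores. These scores derive from regression-normalized fluorescence on custom Agilent 4×180K protein-binding microarrays incubated 1 h with ligand-free nuclear receptor dimers. Binding was detected with antibodies against each partner (one per run).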
# [2] = test system: LXRa:RXRa (NR concentration 270 nM, RXRa partner concentration 90 nM)
# Method in brief: as §1
# [3] = test system: LXRa homodimer (NR concentration 270 nM)
# Method in brief: as §1
# [4] = test system: LXRb:RXRa (NR concentration 270 nM, RXRa partner concentration 90 nM)
# Method in brief: as §1
# [5] = test system: LXRb homodimer (NR concentration 270 nM)
# Method in brief: as §1
# [6] = test system: PPARa:RXRa (NR concentration 270 nM, RXRa partner concentration 90 nM)
# Method in brief: as §1
# [7] = test system: PPARg:RXRa (NR concentration 180 nM, RXRa partner concentration 90 nM)
# Method in brief: as §1
# [8] = test system: PPARg:RXRa 270nM:90nM, anti-RXR (NR concentration 270 nM, RXRa partner concentration 90 nM)
# Method in brief: as §1
# [9] = test system: PPARg:RXRa 30nM:10nM, anti-RXR (NR concentration 30 nM, RXRa partner concentration 10 nM)
# Method in brief: as §1
# [10] = test system: PPARg:RXRa 90nM:30nM, anti-RXR (NR concentration 90 nM, RXRa partner concentration 30 nM)
# Method in brief: as §1
sequence,measurement,setting,value
CCGTCTGGGGCATAAGGTTACCATAAGCCAGCCC,PBM binding z-score,[1],0.562
same,PBM binding z-score,[2],2.1
same,PBM binding z-score,[3],-0.402
same,PBM binding z-score,[4],0.847
same,PBM binding z-score,[5],-1.32
same,PBM binding z-score,[6],1.78
same,PBM binding z-score,[7],1.29
same,PBM binding z-score,[8],2.07
same,PBM binding z-score,[9],0.233
same,PBM binding z-score,[10],1.54
CAAACTAGGCCACAGAGGTCAAAGTCCGTGCGTA,PBM binding z-score,[1],5.06
same,PBM binding z-score,[2],5.36
same,PBM binding z-score,[3],5.33
same,PBM binding z-score,[4],5.13
same,PBM binding z-score,[5],0.98
same,PBM binding z-score,[6],5.87
same,PBM binding z-score,[7],7.19
same,PBM binding z-score,[8],6.39
same,PBM binding z-score,[9],4.5
same,PBM binding z-score,[10],5.82
AATACACGGTCACTAGGCCAGAGTAGGTACGAAT,PBM binding z-score,[1],0.614
same,PBM binding z-score,[2],1.45
same,PBM binding z-score,[3],1.32
same,PBM binding z-score,[4],0.203
same,PBM binding z-score,[5],0.449
same,PBM binding z-score,[6],0.827
same,PBM binding z-score,[7],2.67
same,PBM binding z-score,[8],1.74
same,PBM binding z-score,[9],0.885
same,PBM binding z-score,[10],1.15
CGTCCAAGGTCAGAGAGGTCAATGAATGCCGAGT,PBM binding z-score,[1],6.53
same,PBM binding z-score,[2],5.92
same,PBM binding z-score,[3],4.51
same,PBM binding z-score,[4],5.64
same,PBM binding z-score,[5],0.884
same,PBM binding z-score,[6],5.36
same,PBM binding z-score,[7],3.79
same,PBM binding z-score,[8],4.67
same,PBM binding z-score,[9],1.52
same,PBM binding z-score,[10],3.58
TAGCCTAGGTCATTCAGGGGCCAGTATCGAAAGC,PBM binding z-score,[1],4.39
same,PBM binding z-score,[2],3.78
same,PBM binding z-score,[3],0.945
same,PBM binding z-score,[4],3.2
same,PBM binding z-score,[5],1.1
same,PBM binding z-score,[6],3.76
same,PBM binding z-score,[7],1.95
same,PBM binding z-score,[8],2.11
same,PBM binding z-score,[9],0.0848
same,PBM binding z-score,[10],0.958
CGTCCAAGGTCATCAGGTCAGTGAAAGCGACGTG,PBM binding z-score,[1],7.31
same,PBM binding z-score,[2],5.49
same,PBM binding z-score,[3],1.85
same,PBM binding z-score,[4],4.14
same,PBM binding z-score,[5],0.684
same,PBM binding z-score,[6],5.83
same,PBM binding z-score,[7],6.35
same,PBM binding z-score,[8],6.07
same,PBM binding z-score,[9],2.32
same,PBM binding z-score,[10],4.84
AGCTCTAGGTAAGACTCAGTTCAGTGAAGAACGC,PBM binding z-score,[1],-0.104
same,PBM binding z-score,[2],0.132
same,PBM binding z-score,[3],0.197
same,PBM binding z-score,[4],-0.188
same,PBM binding z-score,[5],-0.399
same,PBM binding z-score,[6],-0.0359
same,PBM binding z-score,[7],-0.139
same,PBM binding z-score,[8],0.0762
same,PBM binding z-score,[9],0.0391
same,PBM binding z-score,[10],-0.261
ATCTCTAGATAACAAGTTCAGTGAAAGAGAGGAC,PBM binding z-score,[1],0.459
same,PBM binding z-score,[2],0.495
same,PBM binding z-score,[3],0.398
same,PBM binding z-score,[4],0.384
same,PBM binding z-score,[5],0.4
same,PBM binding z-score,[6],0.365
same,PBM binding z-score,[7],0.657
same,PBM binding z-score,[8],0.541
same,PBM binding z-score,[9],0.363
same,PBM binding z-score,[10],0.315
CCTTACGGGTCACGAGGTTATAGAACGACGAGCG,PBM binding z-score,[1],6.7
same,PBM binding z-score,[2],4.58
same,PBM binding z-score,[3],0.451
same,PBM binding z-score,[4],4.12
same,PBM binding z-score,[5],-0.0451
same,PBM binding z-score,[6],6.16
same,PBM binding z-score,[7],7.18
same,PBM binding z-score,[8],6.91
same,PBM binding z-score,[9],3.33
same,PBM binding z-score,[10],5.23
CCTACTGGGGCAAGGTCATTGATCAGTCAAAGCA,PBM binding z-score,[1],3.59
same,PBM binding z-score,[2],3.26
same,PBM binding z-score,[3],1.02
same,PBM binding z-score,[4],2.98
same,PBM binding z-score,[5],-0.569
same,PBM binding z-score,[6],4.29
same,PBM binding z-score,[7],5.81
same,PBM binding z-score,[8],5.36
same,PBM binding z-score,[9],2.53
same,PBM binding z-score,[10],4.8
CCTATTAGTTGACCATAAGGGCAGCCGAAGCTCG,PBM binding z-score,[1],0.542
same,PBM binding z-score,[2],-0.0359
same,PBM binding z-score,[3],0.036
same,PBM binding z-score,[4],0.218
same,PBM binding z-score,[5],0.392
same,PBM binding z-score,[6],0.0636
same,PBM binding z-score,[7],0.126
same,PBM binding z-score,[8],0.442
same,PBM binding z-score,[9],-0.292
same,PBM binding z-score,[10],-0.0917
CCTTACGGGTCAAGGTTATAGCTCGGGTGGTACG,PBM binding z-score,[1],5.6
same,PBM binding z-score,[2],3.71
same,PBM binding z-score,[3],0.385
same,PBM binding z-score,[4],3.06
same,PBM binding z-score,[5],0.274
same,PBM binding z-score,[6],5.04
same,PBM binding z-score,[7],4.42
same,PBM binding z-score,[8],4.35
same,PBM binding z-score,[9],1.57
same,PBM binding z-score,[10],3.44
CCTTACGGGTCAAGTTTATAGCACGGGTGGTACG,PBM binding z-score,[1],6.15
same,PBM binding z-score,[2],4.11
same,PBM binding z-score,[3],0.444
same,PBM binding z-score,[4],3.48
same,PBM binding z-score,[5],0.604
same,PBM binding z-score,[6],5.14
same,PBM binding z-score,[7],4.2
same,PBM binding z-score,[8],4.22
same,PBM binding z-score,[9],1.91
same,PBM binding z-score,[10],3.06
ACAGACAGGTGATGCAGGTAACTCAGGCTATCAT,PBM binding z-score,[1],-0.0955
same,PBM binding z-score,[2],-0.176
same,PBM binding z-score,[3],-0.459
same,PBM binding z-score,[4],-0.222
same,PBM binding z-score,[5],-0.442
same,PBM binding z-score,[6],0.00895
same,PBM binding z-score,[7],0.577
same,PBM binding z-score,[8],-0.188
same,PBM binding z-score,[9],-0.309
same,PBM binding z-score,[10],-0.256
TCTTGTAGATCAATAGAGTTTAAGAAAGTGCGCT,PBM binding z-score,[1],0.426
same,PBM binding z-score,[2],0.959
same,PBM binding z-score,[3],0.0611
same,PBM binding z-score,[4],0.0999
same,PBM binding z-score,[5],-0.184
same,PBM binding z-score,[6],0.514
same,PBM binding z-score,[7],-0.0887
same,PBM binding z-score,[8],1
same,PBM binding z-score,[9],2.5
same,PBM binding z-score,[10],1.99
ACTAGCAGTCCAAGGGTCACTCAAGATTAGTCCG,PBM binding z-score,[1],2.25
same,PBM binding z-score,[2],2.99
same,PBM binding z-score,[3],0.313
same,PBM binding z-score,[4],2.87
same,PBM binding z-score,[5],-0.249
same,PBM binding z-score,[6],3.41
same,PBM binding z-score,[7],3.5
same,PBM binding z-score,[8],4.58
same,PBM binding z-score,[9],2.19
same,PBM binding z-score,[10],4.18
ACTTACGGGTCAACGAGGTTTTAGCACGCGTATA,PBM binding z-score,[1],6.78
same,PBM binding z-score,[2],4.29
same,PBM binding z-score,[3],0.188
same,PBM binding z-score,[4],3.9
same,PBM binding z-score,[5],0.561
same,PBM binding z-score,[6],5.92
same,PBM binding z-score,[7],5.23
same,PBM binding z-score,[8],4.84
same,PBM binding z-score,[9],1.94
same,PBM binding z-score,[10],3.95
CCGATTGGGGCAAAGGTTACCATACTCAGTACGA,PBM binding z-score,[1],1.84
same,PBM binding z-score,[2],1.62
same,PBM binding z-score,[3],-0.0955
same,PBM binding z-score,[4],2.33
same,PBM binding z-score,[5],-0.878
same,PBM binding z-score,[6],4.89
same,PBM binding z-score,[7],8.96
same,PBM binding z-score,[8],8.43
same,PBM binding z-score,[9],7.85
same,PBM binding z-score,[10],8.46
CCTAGTTGGTCAGGAGGTCAAACACCGGATATGA,PBM binding z-score,[1],4.57
same,PBM binding z-score,[2],4.4
same,PBM binding z-score,[3],3.59
same,PBM binding z-score,[4],4.03
same,PBM binding z-score,[5],1.06
same,PBM binding z-score,[6],4.55
same,PBM binding z-score,[7],3.32
same,PBM binding z-score,[8],3.96
same,PBM binding z-score,[9],1.67
same,PBM binding z-score,[10],3.26
CTCGAAAGATCGTGCTCAGGTGAGTATACCAAAC,PBM binding z-score,[1],-0.102
same,PBM binding z-score,[2],-0.388
same,PBM binding z-score,[3],-0.396
same,PBM binding z-score,[4],-0.276
same,PBM binding z-score,[5],-0.402
same,PBM binding z-score,[6],-0.384
same,PBM binding z-score,[7],-0.161
same,PBM binding z-score,[8],-0.399
same,PBM binding z-score,[9],-0.236
same,PBM binding z-score,[10],-0.424
ATATGTAGGTTACATCCGGGTCACTCAGGCTATG,PBM binding z-score,[1],2.08
same,PBM binding z-score,[2],3.86
same,PBM binding z-score,[3],1.09
same,PBM binding z-score,[4],2.75
same,PBM binding z-score,[5],0.682
same,PBM binding z-score,[6],4.31
same,PBM binding z-score,[7],6.07
same,PBM binding z-score,[8],5.17
same,PBM binding z-score,[9],2.68
same,PBM binding z-score,[10],4.31
CCTGCTAGGTTAATGGTCAGCTAAAGCAGCTCGC,PBM binding z-score,[1],-0.16
same,PBM binding z-score,[2],0.22
same,PBM binding z-score,[3],-0.415
same,PBM binding z-score,[4],0.0198
same,PBM binding z-score,[5],-0.231
same,PBM binding z-score,[6],0.798
same,PBM binding z-score,[7],1.47
same,PBM binding z-score,[8],3.16
same,PBM binding z-score,[9],0.835
same,PBM binding z-score,[10],2.53
AATACAGGTTCACTAGGCCAGAGTAGGTACGAAT,PBM binding z-score,[1],1.7
same,PBM binding z-score,[2],2.58
same,PBM binding z-score,[3],0.711
same,PBM binding z-score,[4],1.5
same,PBM binding z-score,[5],0.333
same,PBM binding z-score,[6],3.19
same,PBM binding z-score,[7],3.24
same,PBM binding z-score,[8],2.98
same,PBM binding z-score,[9],0.739
same,PBM binding z-score,[10],1.97
